Reference: PubChem BioAssay (EPA / NIEHS)
Records with an inconclusive call do not appear. Calls of active or inactive are those of the source. Rule for the calls: active = hit-call score of the fitted dose curve at least 0.9, where 1 is the maximum; inconclusive = response in the unintended direction; inactive = score below 0.9.

How the values were obtained:
[1] = target: Luciferin 4-monooxygenase (Photinus pyralis) (UniProt P08659); assay: CCTE_Simmons_QuantiLum_inhib_2: CCTE's Firefly Luciferase Inhibition Assay, Simmons Lab (AID 2283767);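 for AC50: potency for inhibitors that lower luciferase luminescence relative to DMSO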
Method in brief: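 Eight test concentrations, 5 nM up to 87.5 uM final, preincubated 30min at 37C in the dark with purified luciferase (0.5% DMSO final). Detection reagent (150uM D-luciferin, 147uM dATP, 75uM CoA, pH 7.8) injected per well before kinetic luminescence read; three replicates.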

[2] = ACEA_AR_antagonist_AUC_viability: ACEA Biosciences xCELLigence Real-Time Cell Analysis on Androgen Receptor Antagonism for Viability (AID 2283776);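 note: 22Rv1 human prostate cancer cells growing on impedance electrode plates; area under impedance growth curve at 80 h after dosing as viability; hits lower the growth signal relative to DMSO meaning cytotoxicity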
Method in brief: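 Viability endpoint from label-free cell-index monitoring: 22Rv1 cultures treated with an eight-point 1:4 dilution series starting at 100 uM final, AUC at 80 h fitted against DMSO.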

[3] = STM_H9_NormalizedViability: Cytotoxicity Assessment at 120 hours in the Stemina devTOX quickPredict H9 human embryonic stem cell (hESC)-based Assay (AID 2283784)
Method in brief: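 Viability endpoint: background-corrected CellTiter-Fluor RFU expressed relative to the 0.1% DMSO mean on each plate. Undifferentiated H9 cells were treated with daily re-dosing and media change, and loss of signal was fitted.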

[4] = ACEA_AR_agonist_AUC_viability: ACEA Biosciences xCELLigence Real-Time Cell Analysis on Androgen Receptor Agonism for Viability (AID 2283775);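 for AC50: viability read 80 hours after compound addition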
Method in brief: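 22Rv1 cells; impedance growth kinetics; 8-pt 1:4 dilutions from 100 uM top final, ≤0.5% DMSO; n = 2; 80 h read; AUC viability, loss-of-signal vs DMSO.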

[5] = tested on: zebrafish Androgen Receptor (AR), gene 100005148; assay: ATG_zfAR_XSP1: Attagene TRANS-FACTORIAL Multi-Species (XSP1) HepG2 Assay for zebrafish Androgen Receptor (AR) (AID 2283771)
Method in brief: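 Gain-of-signal versus DMSO was measured as reporter transcripts quantified by RT-PCR, fluorescent labelling and capillary electrophoresis after 24 h chemical exposure. The cells were HepG2 expressing a chimeric zebrafish AR-GAL4, co-stimulated with 3 nM 6-alpha-fluorotestosterone.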

[6] = target: zebrafish Estrogen Receptor (ESR1), esr1 (gene 259252) (UniProt P57717); assay: ATG_zfER1_XSP1: Attagene TRANS-FACTORIAL Multi-Species (XSP1) HepG2 Assay for zebrafish Estrogen Receptor (ESR1) (AID 2283772)
Method in brief: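 HepG2 cells were transiently transfected with multiplexed GAL4-UAS reporter units driven by chimeric NR-GAL4 proteins, dosed for 24 h with 3 nM 6-alpha-fluorotestosterone present, and reporter mRNA quantified by RT-PCR and capillary electrophoresis versus DMSO.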

[7] = tested on: zebrafish Estrogen Receptor (ESR2B), gene 317733; assay: ATG_zfER2b_XSP1: Attagene TRANS-FACTORIAL Multi-Species (XSP1) HepG2 Assay for zebrafish Estrogen Receptor (ESR2B) (AID 2283773)
Method in brief: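 Human hepatoma HepG2, transiently transfected with multi-reporter units; exogenous zebrafish ESR2B-Gal4 activity measured. Exposure 24 h alongside 3 nM 6-alpha-fluorotestosterone to partly stimulate AR.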

[8] = tested on: frog Estrogen Receptor (ESR2), gene 100174814; assay: ATG_frER2_XSP1: Attagene TRANS-FACTORIAL Multi-Species (XSP1) HepG2 Assay for frog Estrogen Receptor (ESR2) (AID 2283774)
Method in brief: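 Multiplexed TRANS-format reporter assay in human hepatoma HepG2: chimeric nuclear receptor-Gal4 activity reported as mRNA induction at 24 h, detected by fluorescent RT-PCR products on capillary electrophoresis and fitted upward from DMSO baseline.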

[9] = tested on: frog Estrogen Receptor (ESR1), gene 398734; assay: ATG_frER1_XSP1: Attagene TRANS-FACTORIAL Multi-Species (XSP1) HepG2 Assay for frog Estrogen Receptor (ESR1) (AID 2283777)
Method in brief: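 After transient transfection and 24 h compound treatment, total RNA from HepG2 cells was reverse-transcribed, amplified, FAM-labeled and resolved by capillary electrophoresis. Signal increases were fitted against DMSO controls.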

[10] = tested on: zebrafish Estrogen Receptor (ESR2A), gene 317734; assay: ATG_zfER2a_XSP1: Attagene TRANS-FACTORIAL Multi-Species (XSP1) HepG2 Assay for zebrafish Estrogen Receptor (ESR2A) (AID 2283778)
Method in brief: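 Gain-of-signal reporter transcription readout from GAL4-UAS units in transiently transfected HepG2 cells, 24 h exposure, 3 nM 6-alpha-fluorotestosterone co-present. Detection by RT-PCR with capillary electrophoresis fluorescence.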

[11] = target: chicken Estrogen Receptor (ESR1), ESR1 (gene 396099) (UniProt P06212); assay: ATG_chERa_XSP1: Attagene TRANS-FACTORIAL Multi-Species (XSP1) HepG2 Assay for chicken Estrogen Receptor (ESR1) (AID 2283779)
Method in brief: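 Gain-of-signal reporter transcription, relative to DMSO, was scored in transiently transfected HepG2 cells after a 24 h dose. Fluorescence intensity of amplified, digested reporter cDNA fragments served as the endpoint.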

[12] = target: Estrogen receptor (Homo sapiens) (UniProt P03372); assay: ATG_hERa_XSP1: Attagene TRANS-FACTORIAL Multi-Species (XSP1) HepG2 Assay for human Estrogen Receptor (ESR1) (AID 2283780)
Method in brief: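 Reporter transcripts from multiplexed GAL4-UAS units driven by NR-Gal4 chimeras in transiently transfected HepG2 were measured by RT-PCR with capillary electrophoresis 24 h post-dose, with 3 nM 6-alpha-fluorotestosterone present; gain-of-signal relative to DMSO.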

[13] = tested on: turtle Estrogen Receptor (ESR1), gene 101933533; assay: ATG_trERa_XSP1: Attagene TRANS-FACTORIAL Multi-Species (XSP1) HepG2 Assay for turtle Estrogen Receptor (ESR1) (AID 2283781)
Method in brief: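 Cell-based chimeric NR-Gal4 transactivation; HepG2; 24 h dosing; mRNA reporter detected by RT-PCR and capillary electrophoresis fluorescence.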

[14] = target: Estrogen receptor beta (Homo sapiens) (UniProt Q92731); assay: ATG_hERb_XSP1: Attagene TRANS-FACTORIAL Multi-Species (XSP1) HepG2 Assay for human Estrogen Receptor (ESR2) (AID 2283788)
Method in brief: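 Multiplexed trans-activation in transfected HepG2: ERβ-Gal4 reporter transcripts after 24 h treatment, detected by RT-PCR plus capillary electrophoresis.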

[15] = target: GAL4 Transcription Factor (Internal Marker), GAL4 (gene 855828) (UniProt P04386); assay: ATG_GAL4_XSP1: Attagene TRANS-FACTORIAL Multi-Species (XSP1) HepG2 Assay for GAL4 Transcription Factor (Internal Marker) (AID 2283789)
Method in brief: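 This background-control endpoint measures GAL4-driven reporter mRNA via RT-PCR and capillary electrophoresis of labelled fragments. Transiently transfected HepG2 cells were treated 24 h, with 3 nM 6-alpha-fluorotestosterone included, and gain-of-signal was fitted against DMSO.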

[16] = ATG_M_06_XSP1: Attagene TRANS-FACTORIAL Multi-Species (XSP1) HepG2 Assay for M06 Transcription Factor (Internal Marker) (AID 2283790)
Method in brief: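 This background-control readout tracks M06 reporter mRNA, measured by RT-PCR and capillary electrophoresis. HepG2 cells transiently carrying the GAL4-UAS reporter panel were dosed for 24 h with 3 nM 6-alpha-fluorotestosterone added for partial AR stimulation; increases were scored relative to DMSO.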

[17] = ATG_M_61_XSP1: Attagene TRANS-FACTORIAL Multi-Species (XSP1) HepG2 Assay for M61 Transcription Factor (Internal Marker) (AID 2283797)
Method in brief: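 Background-control readout: reporter transcripts measured by RT-PCR and capillary electrophoresis 24 h after dosing transiently transfected HepG2 multi-reporter cells, with 3 nM 6-alpha-fluorotestosterone present. Fitted in the positive direction relative to DMSO.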

Measured: AC50

Luciferin 4-monooxygenase (Photinus pyralis), sequence (P08659 whole entry, looked up): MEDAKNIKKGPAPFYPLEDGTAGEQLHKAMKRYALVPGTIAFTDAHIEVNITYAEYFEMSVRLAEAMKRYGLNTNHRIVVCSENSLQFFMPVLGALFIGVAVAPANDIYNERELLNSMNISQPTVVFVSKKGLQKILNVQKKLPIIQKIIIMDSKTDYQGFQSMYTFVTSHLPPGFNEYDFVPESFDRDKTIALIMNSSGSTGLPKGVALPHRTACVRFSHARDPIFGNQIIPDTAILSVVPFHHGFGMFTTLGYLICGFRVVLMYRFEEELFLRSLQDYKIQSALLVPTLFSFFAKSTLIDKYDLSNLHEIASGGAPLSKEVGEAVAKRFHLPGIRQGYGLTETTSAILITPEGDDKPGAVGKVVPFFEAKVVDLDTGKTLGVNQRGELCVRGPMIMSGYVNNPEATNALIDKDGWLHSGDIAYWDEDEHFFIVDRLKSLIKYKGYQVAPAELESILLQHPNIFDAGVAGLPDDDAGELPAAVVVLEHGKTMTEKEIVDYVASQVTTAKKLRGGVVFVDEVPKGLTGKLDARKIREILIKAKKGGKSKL
zebrafish Estrogen Receptor (ESR1), esr1 (gene 259252), sequence (P57717 whole entry, looked up, the tested form may be a part): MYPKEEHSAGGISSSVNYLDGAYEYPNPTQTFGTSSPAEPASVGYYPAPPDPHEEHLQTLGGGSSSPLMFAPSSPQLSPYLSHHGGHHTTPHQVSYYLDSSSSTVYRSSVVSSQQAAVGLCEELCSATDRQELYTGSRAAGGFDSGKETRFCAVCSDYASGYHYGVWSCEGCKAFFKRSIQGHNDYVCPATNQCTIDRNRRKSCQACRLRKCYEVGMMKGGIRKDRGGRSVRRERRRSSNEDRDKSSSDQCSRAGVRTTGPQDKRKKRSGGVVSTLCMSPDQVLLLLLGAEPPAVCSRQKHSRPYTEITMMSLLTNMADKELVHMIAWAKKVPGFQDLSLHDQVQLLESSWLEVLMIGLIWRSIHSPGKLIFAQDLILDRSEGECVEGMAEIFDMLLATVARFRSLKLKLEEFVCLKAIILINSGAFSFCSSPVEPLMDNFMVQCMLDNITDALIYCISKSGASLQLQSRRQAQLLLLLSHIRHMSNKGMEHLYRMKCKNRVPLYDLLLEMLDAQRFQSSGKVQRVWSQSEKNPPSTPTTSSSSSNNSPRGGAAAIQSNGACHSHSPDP
chicken Estrogen Receptor (ESR1), ESR1 (gene 396099), sequence (P06212 whole entry, looked up, the tested form may be a part): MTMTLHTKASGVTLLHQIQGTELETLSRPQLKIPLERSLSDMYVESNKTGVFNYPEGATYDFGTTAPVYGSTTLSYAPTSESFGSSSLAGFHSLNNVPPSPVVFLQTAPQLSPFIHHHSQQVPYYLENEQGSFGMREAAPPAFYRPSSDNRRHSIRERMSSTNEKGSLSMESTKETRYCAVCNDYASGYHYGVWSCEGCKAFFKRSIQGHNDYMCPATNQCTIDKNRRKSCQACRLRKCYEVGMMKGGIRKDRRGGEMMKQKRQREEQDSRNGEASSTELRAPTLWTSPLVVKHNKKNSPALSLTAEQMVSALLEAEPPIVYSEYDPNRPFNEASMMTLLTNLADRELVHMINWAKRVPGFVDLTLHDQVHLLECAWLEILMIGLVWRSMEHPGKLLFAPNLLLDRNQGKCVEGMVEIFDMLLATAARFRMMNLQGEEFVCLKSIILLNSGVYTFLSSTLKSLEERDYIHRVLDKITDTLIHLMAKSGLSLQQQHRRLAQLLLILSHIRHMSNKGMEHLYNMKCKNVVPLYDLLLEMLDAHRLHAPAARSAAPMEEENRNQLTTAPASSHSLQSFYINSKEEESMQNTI
GAL4 Transcription Factor (Internal Marker), GAL4 (gene 855828), sequence (P04386 whole entry, looked up, the tested form may be a part): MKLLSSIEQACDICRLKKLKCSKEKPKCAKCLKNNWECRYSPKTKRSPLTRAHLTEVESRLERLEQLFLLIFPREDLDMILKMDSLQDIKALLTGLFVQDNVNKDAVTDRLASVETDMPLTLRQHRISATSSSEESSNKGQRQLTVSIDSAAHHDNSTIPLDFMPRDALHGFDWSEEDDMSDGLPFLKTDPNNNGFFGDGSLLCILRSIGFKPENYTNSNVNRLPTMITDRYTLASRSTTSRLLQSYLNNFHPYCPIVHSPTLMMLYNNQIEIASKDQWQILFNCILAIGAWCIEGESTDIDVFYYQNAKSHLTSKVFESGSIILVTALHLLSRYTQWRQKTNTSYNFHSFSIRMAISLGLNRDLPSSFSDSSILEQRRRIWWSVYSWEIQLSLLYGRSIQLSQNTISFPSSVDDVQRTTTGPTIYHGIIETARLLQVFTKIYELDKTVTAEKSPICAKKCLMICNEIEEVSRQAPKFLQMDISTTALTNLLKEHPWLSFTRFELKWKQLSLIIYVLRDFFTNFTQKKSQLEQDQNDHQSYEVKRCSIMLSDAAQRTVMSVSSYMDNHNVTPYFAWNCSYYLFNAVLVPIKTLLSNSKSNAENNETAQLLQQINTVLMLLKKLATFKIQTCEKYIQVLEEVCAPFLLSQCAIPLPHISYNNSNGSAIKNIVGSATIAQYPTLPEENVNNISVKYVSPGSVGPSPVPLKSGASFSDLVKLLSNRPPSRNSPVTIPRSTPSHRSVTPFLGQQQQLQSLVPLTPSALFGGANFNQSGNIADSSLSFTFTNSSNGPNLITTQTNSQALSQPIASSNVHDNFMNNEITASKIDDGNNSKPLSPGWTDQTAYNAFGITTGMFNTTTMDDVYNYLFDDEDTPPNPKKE
Estrogen receptor beta (Homo sapiens), sequence (Q92731 whole entry, looked up, the tested form may be a part): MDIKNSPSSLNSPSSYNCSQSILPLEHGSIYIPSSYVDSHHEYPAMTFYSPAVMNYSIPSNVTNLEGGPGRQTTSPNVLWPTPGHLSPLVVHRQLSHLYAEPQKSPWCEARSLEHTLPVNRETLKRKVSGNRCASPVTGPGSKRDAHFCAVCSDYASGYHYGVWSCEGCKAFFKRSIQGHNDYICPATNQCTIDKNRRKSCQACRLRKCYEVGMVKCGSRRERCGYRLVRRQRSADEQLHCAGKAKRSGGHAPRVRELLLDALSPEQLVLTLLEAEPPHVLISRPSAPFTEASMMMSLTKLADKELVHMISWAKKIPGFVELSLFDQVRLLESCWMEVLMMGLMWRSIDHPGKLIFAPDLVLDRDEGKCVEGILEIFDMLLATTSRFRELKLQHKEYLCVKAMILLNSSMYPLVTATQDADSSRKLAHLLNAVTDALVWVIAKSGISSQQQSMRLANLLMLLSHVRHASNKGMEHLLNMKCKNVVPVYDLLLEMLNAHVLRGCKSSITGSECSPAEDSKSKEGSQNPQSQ
Estrogen receptor (Homo sapiens), sequence (P03372 whole entry, looked up, the tested form may be a part): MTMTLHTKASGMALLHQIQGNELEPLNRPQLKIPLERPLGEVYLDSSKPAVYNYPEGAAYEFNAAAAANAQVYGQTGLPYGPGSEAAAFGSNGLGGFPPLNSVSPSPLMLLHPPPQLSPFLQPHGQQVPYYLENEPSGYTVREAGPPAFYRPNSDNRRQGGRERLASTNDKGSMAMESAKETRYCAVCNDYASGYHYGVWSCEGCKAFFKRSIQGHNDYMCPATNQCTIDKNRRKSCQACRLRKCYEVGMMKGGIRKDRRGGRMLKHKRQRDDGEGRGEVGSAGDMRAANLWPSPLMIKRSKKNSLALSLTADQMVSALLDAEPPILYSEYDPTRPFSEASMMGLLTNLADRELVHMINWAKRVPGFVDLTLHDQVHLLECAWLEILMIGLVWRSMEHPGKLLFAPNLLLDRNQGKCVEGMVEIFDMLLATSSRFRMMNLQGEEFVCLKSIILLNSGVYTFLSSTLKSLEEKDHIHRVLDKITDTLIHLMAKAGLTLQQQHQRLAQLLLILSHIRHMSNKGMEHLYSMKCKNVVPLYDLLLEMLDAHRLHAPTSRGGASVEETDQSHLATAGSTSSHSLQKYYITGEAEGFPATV

Nc1ccc(Nc2ccccc2)cc1
inactive: [1]
active: [2] 87.5 µM | [3] 6.7 µM

Cn1cnc([N+](=O)[O-])c1Sc1ncnc2nc[nH]c12
active: [4] 1.15 µM | [2] 1.52 µM | [3] 4.02 µM
inactive: [1]

CCNc1ccccc1
inactive: [1] | [4] | [2]

O=C(OC[C@H]1O[C@@H](OC(=O)c2cc(O)c(O)c(OC(=O)c3cc(O)c(O)c(O)c3)c2)[C@H](OC(=O)c2cc(O)c(O)c(OC(=O)c3cc(O)c(O)c(O)c3)c2)[C@@H](OC(=O)c2cc(O)c(O)c(OC(=O)c3cc(O)c(O)c(O)c3)c2)[C@@H]1OC(=O)c1cc(O)c(O)c(OC(=O)c2cc(O)c(O)c(O)c2)c1)c1cc(O)c(O)c(OC(=O)c2cc(O)c(O)c(O)c2)c1
active: [1] 21.6 µM

O=P(OC(CCl)CCl)(OC(CCl)CCl)OC(CCl)CCl
active: [7] 20.8 µM | [8] 26 µM | [4] 31.8 µM | [2] 29.8 µM | [9] 3.06 µM | [11] 3.85 µM | [12] 2.78 µM | [13] 5.66 µM | [14] 26 µM
inactive: [1] | [5] | [6] | [10] | [15] | [16] | [17]
